# This is a sample that favours compounds with a hit; in the whole collection about 1.5% have one here.
# USP1-UAF1 inh = USP1/UAF1 (human) deubiquitinase inhibition | O94782 | recombinant USP1/UAF1, Ub-Rhodamine cleavage fluorescence | Potency, µM (doses to about 57.1 µM), without a hit: at the highest dose activity change, negative = inhibition, usual class: inhibitors | actives 0.23% (n = 390,000) | AID 743255; further: potency means the concentration at half of the fitted maximal effect; nearly all actives have a fitted effect of over 60% in size
#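 USP1/UAF1 complex at 1 nM was preincubated with compound for 15 min at room temperature, then Ub-Rho substrate (150nM final) was added. Fluorescence (480/540 nm) was read kinetically, 6 reads every 60 seconds.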
# rTrxR1 inhibitor = blocks rat thioredoxin reductase 1; recombinant rTrxR1, NADPH fluorescence consumption, selenite substrate; actives 1% (n = 390,000); Potency, µM (top dose mostly 114 µM), without a hit: at the highest dose activity change, negative = inhibition, hits mostly inhibitors; AID 588453; further: potency means the concentration at half of the fitted maximal effect; nearly all actives have a fitted effect of over 65% in size
#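 Rat TrxR1 (90 nM in the dispensed reagent) was pre-reduced with 400 uM NADPH for 5 min at room temperature, then incubated with compound for 15 min. After 400 uM selenite was added, NADPH fluorescence (Ex 340/Em 450 nm) was followed for 8 min.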
# TrxR1 substrate = rat thioredoxin reductase 1 substrate activity | O89049 | purified TrxR1 substrate turnover, NADPH consumption readout | Potency, µM (series often up to 114 µM), without a hit: top-dose activity change, negative = substrate turnover | actives 0.01% (n = 390,000) | AID 588456; further: potency means the concentration at half of the fitted maximal effect; nearly all actives have a fitted effect of over 50% in size
#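 Rat TrxR1, dispensed at 90 nM, was prereduced with 400 uM NADPH (final) for 5 min at ~22 deg C, then incubated with compound 15 min before 400 uM selenite. A first-read NADPH fluorescence drop versus no-compound background flagged substrates.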
# GALK inhibitor = galactokinase (human) inhibition | Purified GALK, Kinase-Glo residual ATP luminescence | Potency, µM (doses to about 57.5 µM), inactives show top-dose activity change, negative = inhibition, usual class: inhibitors | actives 0.007% (n = 270,000) | AID 1868; further: potency means the concentration at half of the fitted maximal effect
# Target sequence (P51570 whole entry, looked up): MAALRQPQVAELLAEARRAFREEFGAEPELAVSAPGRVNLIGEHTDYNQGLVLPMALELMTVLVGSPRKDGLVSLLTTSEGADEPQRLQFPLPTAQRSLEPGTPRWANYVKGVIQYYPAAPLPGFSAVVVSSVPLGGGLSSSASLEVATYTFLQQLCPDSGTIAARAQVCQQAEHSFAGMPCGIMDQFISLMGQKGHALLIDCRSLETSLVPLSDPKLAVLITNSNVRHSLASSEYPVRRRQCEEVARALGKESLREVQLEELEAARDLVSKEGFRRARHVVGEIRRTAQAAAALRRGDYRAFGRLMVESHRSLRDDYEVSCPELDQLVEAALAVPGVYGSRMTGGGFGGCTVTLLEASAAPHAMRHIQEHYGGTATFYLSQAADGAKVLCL
#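 Human GALK (5 nM) with 35 uM ATP and 100 uM galactose in 20 mM HEPES pH 8.0, 5 mM MgCl2, 60 mM NaCl, 1 mM DTT, 0.01% BSA. After 1 h at room temperature, leftover ATP was read by Kinase-Glo Plus luminescence.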
# Coupling enz = counter-screen for Giardia aldolase inhibitors: coupling enzyme system | activity change, negative = inhibition, % at 58.2 µM, hits read low | coupling enzyme system counterscreen, AmpLite Red fluorescence | actives 0.67% (n = 290,000); in the data active means activity change below about -30%
#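 Activity here indicates interference with the coupling reaction, not aldolase inhibition. Compounds at 57.5 uM final met coupling enzymes for 10 min at RT; substrate and AmpLite Red detection followed, with a 525/598 nm fluorescence read after 20 min.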
# * hit, by the source's call; ? = inconclusive; nt = no result given; [ ] = dose if it differs, or a comment. Unless noted, the call rests on the fitted dose curve; in most records, active means well fitted curve in the direction sought with a large enough effect; inconclusive means small, poorly fitted or top-dose-only effect, or another doubt; inactive means no such curve, though single readings can be large; an effect the other way counts as inactive or inconclusive. On the % scale 0 is the no-effect control and ±100 the full control effect.
SMILES,USP1-UAF1 inh,rTrxR1 inhibitor,TrxR1 substrate,GALK inhibitor,Coupling enz
Cc1cccc(NC(=O)COc2ccccc2C(=O)Nc2ccccc2)c1,nt,1%,-3%,nt,nt
CC(=O)n1cc(N(C(=O)CCl)c2ccc([N+](=O)[O-])cc2)c2ccccc21,-16%,1.1µM*,-1%,-8%,-1
Cc1ccc(NC(=O)C2Cc3ccccc3CN2C(=O)c2ccco2)cc1S(=O)(=O)N(C)C (stereo not given),-19%,?,1%,5%,-3
O=c1[nH]cc(CCc2ccccc2)c2ncncc12,nt,1%,38%,nt,nt
COc1cc2c(cc1OC)CN(CCC(=O)c1ccc(Br)cc1)CC2,1%,0.28µM*,-3%[57.1 µM],0%,2
O=C1OC(Nc2cc(Br)cc3cccnc23)c2ccccc21 (stereo not given),-15%,-7%,-6%,-1%,-40*
COc1ccc(-c2cc(C3C4C=CCCC4(C)C(=O)N3Cc3ccccc3)ccc2F)cc1OC (stereo not given),nt,0%,1%,nt,0
Cc1cccc2cc(CN(Cc3ccccc3)Cc3nnnn3Cc3ccccc3)c(=O)[nH]c12,nt,-22%,23%,nt,nt
O=C(O)Cc1sc(Nc2ccccc2)nc1-c1ccccc1,-22%,5%,-3%,nt,nt
Cc1ccc(C)c2[nH]c(=O)c(C(c3nnnn3C(C)(C)C)N3CC=C(c4ccc(F)cc4)CC3)cc12 (stereo not given),-14%,71µM*,11%[0.457 µM],-1%,-3
O=C(O)CCCN1C(=O)/C(=C\c2ccc(-c3nc4ccccc4s3)o2)SC1=S,?,50µM*,-8%,1%,-2
COc1ccc(OCC(=O)OCC(=O)NC2CCCCC2C)cc1 (stereo not given),-10%,5%,-10%,nt,nt
Cc1cccc(OCCn2c(CCNC(=O)C3CCCCC3)nc3ccccc32)c1,nt,-8%,12%[0.0914 µM],nt,nt
COc1ccc2nc3cccc(OC)c3nc2c1,?,18%,-5%,-15%,-39*
Cc1ccc(C(=O)CC(C(=O)O)n2cnc([N+](=O)[O-])n2)cc1 (stereo not given),-26%,32µM*,-7%,2%,0
O=C1C=CC(=Nc2ccc(F)cc2)O1,-3%,7.1µM*,1%,nt,nt
CCN1CCCn2c1nc1c2c(=O)n(C)c(=O)n1C,-11%,79µM*,18%,-1%,-1
O=C(CCS(=O)(=O)c1nc(-c2cccs2)cc(C(F)(F)F)n1)Nc1ccc(OC(F)(F)F)cc1,14µM*,-3%,6%,nt,nt
Fc1ccccc1Nc1nc2c(s1)CCc1ccccc1-2,nt,nt,nt,1%,-69*
O=[N+]([O-])/C=C/c1c(OCc2ccccc2)ccc2ccccc12,nt,nt,nt,-7%,-1
Cc1nc2ccc(Cc3ccc4nc(C)[nH]c4c3)cc2[nH]1,-19%,10%,5%,-2%,2
CCOC(=O)N/N=C\c1ccc([N+](=O)[O-])o1,9%,7.1µM*,-6%,nt,0
CN(C)S(=O)(=O)c1cccc(NC(=O)C2Cc3ccccc3CN2C(=O)c2ccco2)c1 (stereo not given),-20%,56µM*,4%,1%,0
CCc1[nH]c(=O)[nH]c1C(C)S(=O)(=O)c1ccc(C)cc1 (stereo not given),-7%,1.1µM*,12%[57.1 µM],6%,3
Cc1ccc2nc3cc([N+](=O)[O-])cc([N+](=O)[O-])c3cc2c1,-29%,50µM*,-4%,-4%,-6
SMILES,USP1-UAF1 inh,rTrxR1 inhibitor,TrxR1 substrate,GALK inhibitor,Coupling enz
CCc1nc(N2CCN(C(C)=O)CC2)c2c3c(sc2n1)CC(C(C)(C)C)CC3 (stereo not given),0%,-8%,-7%,2%,-1
C/C=C1\COC(C(=O)NCc2ccccn2)(C(F)(F)F)C=C1C=C(C)C (stereo not given),nt,4µM*,9%,nt,2
COc1ccc(CC(=O)n2[nH]c(=O)c3ccccc3c2=O)cc1OC,-2%,17%[11.4 µM],5%[11.4 µM],nt,1
CC1=NN(c2ccc(N)cc2)C(=O)C1,?,28µM*,-10%,3%,-26
COc1cccc(NC(=O)/C=C/c2ccco2)c1,-4%,-69%,-7%,0%,-7
N#CC1=C(N)SC(N)=C(C#N)C1c1cccc(Oc2ccccc2)c1,-3%,-44%[57.1 µM],-4%[57.1 µM],-4%,-16
CCCCC#Cc1nc(NC)c2ncn([C@@H]3O[C@H](CO)[C@@H](O)[C@H]3O)c2n1,nt,-4%[57.1 µM],0%[57.1 µM],nt,nt
CCN(CC)CC(C)(C)C(=O)/C=C/c1ccc(/C=C/C(=O)C(C)(C)CN(CC)CC)cc1,?,2µM*,-11%,nt,nt
Cc1ccc(S(=O)(=O)c2nc(-c3ccccc3Cl)oc2N(C)C)cc1,-18%,?,11%,-4%,nt
CS(=O)(=O)n1nc(OC(=O)c2cccc3ccccc23)cc1N,-7%,56µM*,-5%,-3%,-2
O=C(NCc1ccco1)c1cccn2c(=O)c3cc4ccccc4cc3nc12,nt,nt,nt,-4%,-31*
O=S(=O)(c1ccc2ncn(O)c2c1)N1CCOCC1,-9%,34%,10%,1%,-1
CCOc1cc2c(C#N)c(N(CC)CC)nc(N)c2c(N)n1,-22%,13%[57.1 µM],5%,nt,nt

# High-throughput results: PubChem BioAssay, National Center for Advancing Translational Sciences (NCATS)
